Experimental data from PubChem BioAssay AID1030 (National Center for Advancing Translational Sciences (NCATS), 2008).
Among all 220,000 compounds or so, about 16,000 (7.3%) were called active. A call without a number means that no potency is given here. Not shown: some 25% with an inconclusive outcome. Many of the other results were omitted from the sample, so actives are more common in it than they were. Values without a mark were called inactive. Calls follow the shape of the dose curve; as a rule, active = well fitted inhibition curve with a large enough effect (not every such curve was filed as active); inconclusive = small, poorly fitted or top-dose-only effect, or another doubt; inactive = no such curve, though single readings can be large or run the other way.

Target: Aldehyde dehydrogenase 1A1 (Homo sapiens) (UniProt P00352)
Experiment: qHTS Assay for Inhibitors of Aldehyde Dehydrogenase 1 (ALDH1A1)
Conditions: Purified ALDH1A1, NADH fluorescence, propionaldehyde substrate; series mostly up to 75.3 µM
Potency is read from the fitted curve at half-maximal effect.

Sequence of Aldehyde dehydrogenase 1A1 (Homo sapiens) (P00352 whole entry, looked up): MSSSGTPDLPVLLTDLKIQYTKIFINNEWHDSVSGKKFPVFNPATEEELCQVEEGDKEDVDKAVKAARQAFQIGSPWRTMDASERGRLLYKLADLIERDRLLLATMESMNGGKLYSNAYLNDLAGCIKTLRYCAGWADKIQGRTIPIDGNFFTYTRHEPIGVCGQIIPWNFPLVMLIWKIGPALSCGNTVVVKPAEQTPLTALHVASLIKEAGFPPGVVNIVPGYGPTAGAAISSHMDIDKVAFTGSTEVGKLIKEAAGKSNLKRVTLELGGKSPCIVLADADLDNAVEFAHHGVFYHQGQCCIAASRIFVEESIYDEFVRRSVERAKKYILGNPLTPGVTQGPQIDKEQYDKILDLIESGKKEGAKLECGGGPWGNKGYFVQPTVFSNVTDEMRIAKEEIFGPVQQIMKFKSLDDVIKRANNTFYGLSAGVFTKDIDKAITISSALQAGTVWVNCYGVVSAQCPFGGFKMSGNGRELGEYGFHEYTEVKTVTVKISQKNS

Question: How did the Potency turn out when `CCN(CC)c1ccc2oc(=O)c(C)nc2c1` was run?
Answer: Its Potency is 1000 nM (active).

Question: How did the Potency turn out when `Cc1cccc2c1N(CCOc1ccccc1)C(=O)C2=O` was run?
Answer: The Potency was 224 nM (active).

Question: Which Potency does the source give for `Cc1nc2sc(C(=O)c3ccccc3)c(N)c2c2c1CCCC2` here?
Answer: Its Potency is 3980 nM (active).

Question: For `Cc1ccc(C(=O)N/C(=C/c2cccs2)C(=O)N2CCCCC2)cc1`, which Potency is on record?
Answer: Its Potency is “inactive”.

Question: How did the Potency turn out when `Cc1ccccc1CC1(CO)CCCN(Cc2ccc3c(c2)OCCO3)C1` (stereo not given) was run?
Answer: Its Potency is “inactive”.

Question: How did the Potency turn out when `CCCCC(CC)CNC(=O)C(=O)C1C(=O)Nc2ccccc21` (stereo not given) was run?
Answer: The Potency was 2000 nM (active).

Question: With `Cc1nc(C)c(C(=O)Nc2cccc(C)c2C)o1` as the molecule, how does the Potency read?
Answer: Its Potency is 17800 nM (active).

Question: With `Cc1ccc2cc(C)c(N3CCC(C)CC3)nc2c1` as the molecule, how does the Potency read?
Answer: Its Potency is “inactive”.

Question: How did the Potency turn out when `CC1CCCCC1NC(=O)CO/N=C/c1ccc(OC(F)F)cc1` (stereo not given) was run?
Answer: Its Potency is “inactive”.

Question: Which Potency does the source give for `CCS(=O)(=O)c1cc([N+](=O)[O-])c(Sc2ccccc2N)s1` here?
Answer: The Potency was 3550 nM (active).

Question: How did the Potency turn out when `CCOn1c(=O)c(=O)n(O)c2ccccc21` was run?
Answer: The Potency was “inactive”.

Question: For `CCOC(=O)CN1C(=O)C(=O)c2cc(C)ccc21`, which Potency is on record?
Answer: Its Potency is 178 nM (active).

Question: How did the Potency turn out when `CNC(=O)C(=O)N/N=C/c1ccccn1` was run?
Answer: The Potency was “inactive”.

Question: How did the Potency turn out when `Cc1ccc(C(=O)NCCNS(=O)(=O)c2ccccc2)cc1` was run?
Answer: The Potency was “inactive”.

Question: With `CC(C)OC(=O)CN1C(=O)C(=O)c2ccccc21` as the molecule, how does the Potency read?
Answer: Its Potency is 63.1 nM (active).

Question: With `COc1ccc(-n2c(SCC(=O)Nc3sc4c(c3C#N)CCCC4)nnc2-c2ccc(O)cc2)cc1` as the molecule, how does the Potency read?
Answer: Its Potency is “inactive”.

Question: With `COCc1ccc(C(=O)N2CCc3c([nH]c4ccccc34)C2c2ccccn2)s1` (stereo not given) as the molecule, how does the Potency read?
Answer: Its Potency is “inactive”.

Question: With `C/C(=N\N)c1c(-c2ccccc2)c2cc(Br)ccc2[nH]c1=O` as the molecule, how does the Potency read?
Answer: Its Potency is “inactive”.

Question: How did the Potency turn out when `COc1ccc(CN(C)Cc2nc3cc(OC)c(OC)cc3c(=O)[nH]2)c(OC)c1` was run?
Answer: The Potency was “inactive”.

Question: For `O=[N+]([O-])c1ccc(N2CCN(c3ccc(O)cc3)CC2)c(Cl)c1`, which Potency is on record?
Answer: Its Potency is 7940 nM (active).

Question: `Clc1ccc(C2=CSC3=Nc4cccc5cccc(c45)N23)cc1` was tested. Which Potency did it give?
Answer: Its Potency is 7940 nM (active).

Question: With `Cc1cc(C(=O)OCC(=O)NCc2ccco2)c(C)n1-c1ccccc1` as the molecule, how does the Potency read?
Answer: Its Potency is “inactive”.

Question: Which Potency does the source give for `CC(=O)N1CC(C)c2scc(C)[n+]2-c2ccccc21` (stereo not given) here?
Answer: Its Potency is “inactive”.

Question: `CCOCCCNC(=O)C(=O)NCCCOCC` was tested. Which Potency did it give?
Answer: The Potency was “inactive”.

Question: For `Cc1c(C(N)=O)sc2ncn(CCOc3ccccc3)c(=O)c12`, which Potency is on record?
Answer: The Potency was “inactive”.

Question: Which Potency does the source give for `Cc1ccc(C(=O)COC(=O)CCCC(=O)NC2CCCCC2)cc1[N+](=O)[O-]` here?
Answer: The Potency was “inactive”.

Question: How did the Potency turn out when `CCn1cc(C(=O)Nc2cc(C)ccc2C)c(=O)c2ccc(C)nc21` was run?
Answer: The Potency was “inactive”.

Question: How did the Potency turn out when `CCOc1ccc(-c2ccc(SCC(=O)N3CCOCC3)nn2)cc1` was run?
Answer: Its Potency is “inactive”.

Question: `N#C/C=C(/c1ccc(F)cc1)N1CCOCC1` was tested. Which Potency did it give?
Answer: Its Potency is “inactive”.

Question: Which Potency does the source give for `N#CC1(C#N)C(C(=O)C23CC4CC(CC(C4)C2)C3)C12CCOCC2` (stereo not given) here?
Answer: The Potency was “inactive”.

Question: Which Potency does the source give for `Cn1c(SCC(=O)Nc2ccc(Br)cc2F)nnc1-c1ccco1` here?
Answer: Its Potency is “inactive”.

Question: With `CC(C)(C)NC(=O)NC(=O)COC(=O)CCC1CCCCC1` as the molecule, how does the Potency read?
Answer: Its Potency is “inactive”.

Question: With `O=C1CC2(CC(c3ccc(Cl)cc3)=NO2)C(=O)N1c1ccccc1` (stereo not given) as the molecule, how does the Potency read?
Answer: The Potency was “inactive”.

Question: For `CCOC(=O)C(=O)C1C(=O)Nc2ccccc21` (stereo not given), which Potency is on record?
Answer: The Potency was 14100 nM (active).

Question: How did the Potency turn out when `CCCC(=O)C1CCN(Cc2ccccc2)CC1` was run?
Answer: The Potency was “inactive”.

Question: For `COC(=O)CCCC1=CC2=CC(=O)C(C)(OC(=O)c3cccs3)C(=O)C2=CN1c1cccc(C#N)c1` (stereo not given), which activity, negative = inhibition is on record?
Answer: Its activity, negative = inhibition is 1.29% [at 13.5 µM].

Question: `O=C(COC(=O)CCc1nc2ccccc2c(=O)[nH]1)Nc1ccc(N2CCOCC2)cc1` was tested. Which Potency did it give?
Answer: Its Potency is “inactive”.

Question: How did the Potency turn out when `O=C(NCCc1ccc(F)cc1)c1n[nH]c2ccccc12` was run?
Answer: The Potency was “inactive”.

Question: For `NC(=O)COc1ccc(C23CC4CC(CC(C4)C2)C3)cc1`, which Potency is on record?
Answer: Its Potency is “inactive”.

Question: Which Potency does the source give for `COc1c(C(C)C)oc2cc3oc(=O)ccc3cc12` here?
Answer: The Potency was “inactive”.

Question: For `CCCCC/C=C\C/C=C\CCCCCCCCCC(=O)O`, which Potency is on record?
Answer: The Potency was “inactive”.

Question: `COc1ccc(-c2csc(Nc3ccccn3)n2)cc1` was tested. Which Potency did it give?
Answer: The Potency was “inactive”.

Question: Which Potency does the source give for `CN1CCN(C(=O)/C(=C\c2ccc3c(c2)OCO3)NC(=O)c2cccs2)CC1` here?
Answer: The Potency was “inactive”.

Question: Which Potency does the source give for `O=C(Cc1c(F)cccc1Cl)Nc1ccc(-n2cnnn2)cc1` here?
Answer: The Potency was “inactive”.

Question: With `CC(Nc1oc(-c2ccccc2)nc1-c1ccccc1)c1ccccc1` (stereo not given) as the molecule, how does the Potency read?
Answer: The Potency was “inactive”.

Question: For `CC(C)Nc1nnc(SCC(=O)/C=C2\N(C)c3ccccc3C2(C)C)s1`, which Potency is on record?
Answer: Its Potency is “inactive”.

Question: `COc1ccc(CCNC(=O)CN(c2ccccc2)S(C)(=O)=O)cc1` was tested. Which Potency did it give?
Answer: Its Potency is “inactive”.

Question: `CCOC(=O)N1CCN(C(=O)CSc2nc(C)nc3c2c(=O)n(C)c(=O)n3C)CC1` was tested. Which Potency did it give?
Answer: The Potency was “inactive”.

Question: Which Potency does the source give for `Cc1ccc(S(=O)(=O)N2CCN(CC(=O)N/N=C/c3ccc(Br)s3)CC2)cc1` here?
Answer: The Potency was “inactive”.

Question: How did the Potency turn out when `CC(CC(=O)O)C(=O)c1ccc(Cl)c([N+](=O)[O-])c1` (stereo not given) was run?
Answer: Its Potency is “inactive”.

Question: For `Cc1cccc2c1N(CC(=O)OC(C)C)C(=O)C2=O`, which Potency is on record?
Answer: Its Potency is 20 nM (active).

Question: With `CC1=NN(C(=O)CCCc2ccccc2)C(O)(C(F)(F)F)C1` (stereo not given) as the molecule, how does the Potency read?
Answer: The Potency was “inactive”.

Question: Which Potency does the source give for `Cc1ccc(C)c(CSc2nc(-c3ccco3)nc3c2c(=O)n(C)c(=O)n3C)c1` here?
Answer: The Potency was “inactive”.

Question: How did the Potency turn out when `CCN(CC)CCCSc1nc2ccccc2s1` was run?
Answer: The Potency was “inactive”.

Question: Which Potency does the source give for `C=CCn1c(SCC(=O)/C(C#N)=C(\C)N)nc2sc(C)c(C)c2c1=O` here?
Answer: The Potency was “inactive”.

Question: Which Potency does the source give for `O=C(CSc1ccc([N+](=O)[O-])cn1)Nc1ccc(N2CCOCC2)cc1` here?
Answer: The Potency was “inactive”.

Question: With `CC(=O)Nc1ccc(Nc2nc3c(S(=O)(=O)c4ccc(C)c(C)c4)nnn3c3ccccc23)cc1` as the molecule, how does the Potency read?
Answer: Its Potency is “inactive”.

Question: With `O=C(CSc1nc(-c2ccco2)cc(C(F)(F)F)n1)NCc1cccs1` as the molecule, how does the Potency read?
Answer: The Potency was “inactive”.

Question: Which Potency does the source give for `O=C(CN1C(=O)CCC1=O)Nc1ccc(S(=O)(=O)N2CCOCC2)cc1` here?
Answer: Its Potency is “inactive”.

Question: With `Cc1c(NS(=O)(=O)c2ccc(NC3CCCC3)c([N+](=O)[O-])c2)c(=O)n(-c2ccccc2)n1C` as the molecule, how does the Potency read?
Answer: The Potency was “inactive”.

Question: Which Potency does the source give for `CCCCN1C(=S)NC[C@@H]1C(C)CC` (stereo not given in full) here?
Answer: Its Potency is “inactive”.

Question: For `O=C1N/C(=C/c2cccs2)C(=O)N1Cc1ccc(F)cc1`, which Potency is on record?
Answer: Its Potency is “inactive”.

Question: For `O=C(COc1ccc(S(=O)(=O)NCCc2ccccc2)cc1)N1CCCC1`, which Potency is on record?
Answer: The Potency was “inactive”.

Question: How did the Potency turn out when `Cc1ccc(S(=O)(=O)N2CCOCC2)cc1C(=O)OC1CCCCC1=O` (stereo not given) was run?
Answer: The Potency was “inactive”.

Question: With `Cc1ccc(-c2nc(C)sc2CC(=O)OCC(=O)Nc2c(F)cccc2F)cc1` as the molecule, how does the Potency read?
Answer: The Potency was “inactive”.

Question: For `Cn1c(=O)n(Cc2ccco2)c(=N)c2c3c(sc21)CCCC3`, which Potency is on record?
Answer: Its Potency is “inactive”.

Question: How did the Potency turn out when `CN(C)N(C)C(=O)C(O)(c1ccccc1)c1ccccc1` was run?
Answer: Its Potency is “inactive”.

Question: How did the Potency turn out when `Cc1ccc(S(=O)(=O)N(C)C)cc1NC(=O)COC(=O)C1COc2ccccc2O1` (stereo not given) was run?
Answer: The Potency was “inactive”.

Question: How did the Potency turn out when `COc1ccc(-c2nn(-c3ccccc3)cc2CN2CCCO2)c(F)c1` was run?
Answer: The Potency was “inactive”.

Question: `COc1cc(OC)c(C(=O)N2CCCC2)cc1OC` was tested. Which Potency did it give?
Answer: The Potency was “inactive”.
